About 2,000 (36%) of roughly 5,500 compounds were called active. Another 18% or so got no clear call; they are omitted. No stated cut-off is given here; in the data, active means normalized growth mostly below about 0.91 (no sharp cut-off); inconclusive means no clear call, values can overlap the other calls; inactive means mostly above about 0.92. This is one part of the list.
Assay: chemical genetic growth profiling, strain panel (AID 1159580);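 further: tested at 20 µM; growth read once vehicle control cultures reached saturation at 30 °C; 1 = growth at the plate median or of vehicle wells; lower values mean less growth of the strain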
Details: growth OD
[1] = S. cerevisiae deletion strains, locus YAL013W, strain DEP1, hits give low values
[2] = S. cerevisiae deletion strains, locus YGR078C, strain PAC10, hits give low values
[3] = S. cerevisiae deletion strains, locus YJR075W, strain HOC1, hits give low values
[4] = S. cerevisiae deletion strains, locus YNL322C, strain KRE1, hits give low values
[5] = S. cerevisiae deletion strains, locus YPL055C, strain LGE1, hits give low values
[6] = S. cerevisiae deletion strains, locus YHR030C, strain SLT2, hits give low values
[7] = S. cerevisiae deletion strains, locus YJL095W, strain BCK1, hits give low values

Measured: normalized growth

CCCCc1ccc(C(=O)O)nc1
inactive: [1] 1.02 | S. cerevisiae deletion strains, locus YAL040C, strain CLN3, hits give low values 0.992 | S. cerevisiae deletion strains, locus YCL061C, strain MRC1 (second series), hits give low values 1 | S. cerevisiae deletion strains, locus YDR363W, strain ESC2, hits give low values 1.02 | S. cerevisiae deletion strains, locus YER002W, strain NOP16, hits give low values 1.05 | [2] 1 | [3] 1.07 | S. cerevisiae deletion strains, locus YNL175C, strain NOP13, hits give low values 0.988 | S. cerevisiae deletion strains, locus YNL197C, strain WHI3, hits give low values 1.01 | S. cerevisiae deletion strains, locus YNL224C, strain SQS1, hits give low values 0.979 | [4] 1.02 | S. cerevisiae deletion strains, locus YOR083W, strain WHI5 (second series), hits give low values 1.05 | [5] 1.03

OC[C@H]1O[C@H](OCCCc2ccc(O)cc2)[C@H](O)[C@@H](O)[C@@H]1O
inactive: [6] 0.97 | S. cerevisiae deletion strains, locus YHR079C, strain IRE1, hits give low values 0.993 | [7] 1 | S. cerevisiae deletion strains, locus YJR066W, strain TOR1, hits give low values 0.93 | S. cerevisiae deletion strains, locus YLR113W, strain HOG1, hits give low values 0.979 | S. cerevisiae deletion strains, locus YNL183C, strain NPR1, hits give low values 0.933 | S. cerevisiae deletion strains, locus YOR231W, strain MKK1, hits give low values 0.975 | S. cerevisiae deletion strains, locus YPL256C, strain CLN2, hits give low values 0.968

CC(N)Cc1ccc(O)cc1 (configuration not stated)
inactive: [1] 1.01 | S. cerevisiae deletion strains, locus YBR021W, strain FUR4, hits give low values 1.04 | S. cerevisiae deletion strains, locus YBR229C, strain ROT2, hits give low values 1.01 | S. cerevisiae deletion strains, locus YCL029C, strain bik1, hits give low values 1.02 | S. cerevisiae deletion strains, locus YDL035C, strain GPR1, hits give low values 1.02 | S. cerevisiae deletion strains, locus YDL074C, strain BRE1, hits give low values 1 | S. cerevisiae deletion strains, locus YDL101C, strain DUN1, hits give low values 1.02 | S. cerevisiae deletion strains, locus YDL134C, strain PPH21, hits give low values 1.01 | S. cerevisiae deletion strains, locus YDL185W, strain tfp1, hits give low values 1.01 | S. cerevisiae deletion strains, locus YDL192W, strain arf1, hits give low values 1.03 | S. cerevisiae deletion strains, locus YDR101C, strain arx1, hits give low values 1.01 | S. cerevisiae deletion strains, locus YDR150W, strain NUM1, hits give low values 1.01 | S. cerevisiae deletion strains, locus YDR162C, strain NBP2, hits give low values 1 | S. cerevisiae deletion strains, locus YDR318W, strain mcm21, hits give low values 1.03 | S. cerevisiae deletion strains, locus YDR388W, hits give low values 1.02 | S. cerevisiae deletion strains, locus YDR502C, strain sam2, hits give low values 1.01 | S. cerevisiae deletion strains, locus YEL061C, strain CIN8, hits give low values 1.02 | S. cerevisiae deletion strains, locus YER110C, hits give low values 1.02 | S. cerevisiae deletion strains, locus YER155C, strain BEM2, hits give low values 1 | S. cerevisiae deletion strains, locus YER167W, strain BCK2, hits give low values 1.03 | S. cerevisiae deletion strains, locus YGL078C, strain dbp3, hits give low values 1.02 | S. cerevisiae deletion strains, locus YGL086W, strain mad1, hits give low values 1.02 | S. cerevisiae deletion strains, locus YGL248W, strain PDE1, hits give low values 1.02 | [2] 1.01 | S. cerevisiae deletion strains, locus YGR135W, strain pre9, hits give low values 1 | S. cerevisiae deletion strains, locus YGR229C, strain SMI1, hits give low values 1.01 | S. cerevisiae deletion strains, locus YGR252W, strain gcn5, hits give low values 1.04 | [6] 1.01 | S. cerevisiae deletion strains, locus YHR079C, strain IRE1 (second series), hits give low values 1.03 | S. cerevisiae deletion strains, locus YHR094C, strain hxt1, hits give low values 1.01 | S. cerevisiae deletion strains, locus YHR129C, strain ARP1, hits give low values 1.03 | S. cerevisiae deletion strains, locus YHR200W, strain rpn10, hits give low values 1.01 | S. cerevisiae deletion strains, locus YIL066C, strain RNR3, hits give low values 1.01 | S. cerevisiae deletion strains, locus YIL073C, strain SPO22, hits give low values 1.07 | S. cerevisiae deletion strains, locus YIL125W, strain kgd1, hits give low values 1.02 | S. cerevisiae deletion strains, locus YIR030C, strain dcg1, hits give low values 1.02 | [7] 1.02 | S. cerevisiae deletion strains, locus YJL134W, strain LCB3, hits give low values 1.01 | S. cerevisiae deletion strains, locus YJL168C, strain set2, hits give low values 1.01 | S. cerevisiae deletion strains, locus YJL187C, strain SWE1 (second series), hits give low values 1.02 | S. cerevisiae deletion strains, locus YJR043C, strain POL32, hits give low values 1.06 | [3] 1.02 | S. cerevisiae deletion strains, locus YKL009W, strain mrt4, hits give low values 1.04 | S. cerevisiae deletion strains, locus YKL068W, hits give low values 1.01 | S. cerevisiae deletion strains, locus YKL085W, strain MDH1 (second series), hits give low values 1.02 | S. cerevisiae deletion strains, locus YKL085W, strain MDH1, hits give low values 1.02 | S. cerevisiae deletion strains, locus YKL190W, strain CNB1, hits give low values 1.01 | S. cerevisiae deletion strains, locus YKR001C, strain vps1, hits give low values 1.04 | S. cerevisiae deletion strains, locus YLR039C, strain RIC1, hits give low values 1.05 | S. cerevisiae deletion strains, locus YLR058C, strain SHM2, hits give low values 1.02 | S. cerevisiae deletion strains, locus YLR102C, strain apc9, hits give low values 1.02 | S. cerevisiae deletion strains, locus YLR262C, strain YPT6, hits give low values 1.01 | S. cerevisiae deletion strains, locus YLR268W, strain sec22, hits give low values 1.01 | S. cerevisiae deletion strains, locus YLR330W, strain CHS5, hits give low values 1.01 | S. cerevisiae deletion strains, locus YLR342W, strain FKS1 (second series), hits give low values 1.08 | S. cerevisiae deletion strains, locus YLR371W, strain rom2, hits give low values 1.02 | S. cerevisiae deletion strains, locus YLR418C, strain cdc73, hits give low values 0.995 | S. cerevisiae deletion strains, locus YML016C, strain PPZ1, hits give low values 1.02 | S. cerevisiae deletion strains, locus YML032C, strain rad52, hits give low values 1.04 | S. cerevisiae deletion strains, locus YML124C, strain tub3, hits give low values 1.01 | S. cerevisiae deletion strains, locus YMR078C, strain ctf18, hits give low values 1.03 | S. cerevisiae deletion strains, locus YMR223W, strain ubp8, hits give low values 1.03 | S. cerevisiae deletion strains, locus YMR263W, strain SAP30, hits give low values 1.01 | S. cerevisiae deletion strains, locus YMR307W, strain GAS1, hits give low values 1.08 | S. cerevisiae deletion strains, locus YNL067W, strain RPL9B, hits give low values 1.01 | S. cerevisiae deletion strains, locus YNL128W, strain TEP1, hits give low values 0.99 | S. cerevisiae deletion strains, locus YNL153C, strain GIM3, hits give low values 1.01 | S. cerevisiae deletion strains, locus YNL233W, strain BNI4, hits give low values 1.02 | S. cerevisiae deletion strains, locus YNL250W, strain rad50, hits give low values 1.01 | S. cerevisiae deletion strains, locus YNL271C, strain bni1, hits give low values 1.02 | S. cerevisiae deletion strains, locus YNL298W, strain CLA4, hits give low values 1.03 | S. cerevisiae deletion strains, locus YNL307C, strain MCK1, hits give low values 1.03 | [4] 1.01 | S. cerevisiae deletion strains, locus YNR052C, strain pop2, hits give low values 1.01 | S. cerevisiae deletion strains, locus YOL006C, strain TOP1, hits give low values 1.07 | S. cerevisiae deletion strains, locus YOL012C, strain htz1 1.46 | S. cerevisiae deletion strains, locus YOL147C, strain pex11, hits give low values 1.02 | S. cerevisiae deletion strains, locus YOR061W, strain CKA2, hits give low values 1.01 | S. cerevisiae deletion strains, locus YOR069W, strain VPS5, hits give low values 1.02 | S. cerevisiae deletion strains, locus YOR136W, strain idh2, hits give low values 1.01 | S. cerevisiae deletion strains, locus YOR144C, strain elg1, hits give low values 1.01 | S. cerevisiae deletion strains, locus YOR184W, strain ser1, hits give low values 1.04 | S. cerevisiae deletion strains, locus YOR316C, strain cot1, hits give low values 1.02 | [5] 0.982 | S. cerevisiae deletion strains, locus YPL241C, strain CIN2, hits give low values 1.01 | S. cerevisiae deletion strains, locus YPR119W, strain clb2, hits give low values 1.01 | S. cerevisiae deletion strains, locus YPR141C, strain kar3, hits give low values 1.02 | S. cerevisiae deletion strains, locus YPR163C, strain tif3, hits give low values 1.02 | S. cerevisiae deletion strains, locus YPR167C, strain met16, hits give low values 1.02 | S. cerevisiae deletion strains, strain wtn01, hits give low values 1.01 | S. cerevisiae strains, strain wild type, hits give low values 1.01
